# Screening data (PubChem BioAssay)
# This excerpt belongs to a sample that is enriched for hits.
# Pf Dd2 inh – blocks in vitro growth of P. falciparum Dd2; 4.3% of 120,000 active; Potency, µM (top dose mostly 28.9 µM), for inactives: at the top dose activity, negative = inhibition, most hits filed as inhibitors; P. falciparum Dd2 growth, SYBR Green, 72 h; active = well fitted inhibition curve with a large enough effect;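 also: plate controls were DMSO vehicle for no effect and reference drug for full effect; nearly all actives have a fitted effect of over 65% in size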
#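 Infected erythrocytes (Dd2, 0.3% parasitemia, 2.5% hematocrit final) are added to compound in RPMI-1640/Albumax II medium, grown 72 h at 37C in low oxygen, then lysed with saponin/Triton-X containing SYBR Green and read by fluorescence.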
# Starred values were filed as active, the others as inactive; i = inactive; ! = a repeat was not active; [ ] = remark or other dose. Potency is read from the fitted curve at half-maximal effect.
SMILES,Pf Dd2 inh
C[C@H]1CN(C(=O)c2nn(C)c3ccccc23)C[C@@H]1c1nc(-c2cccnc2)no1,i
O=C(Nc1ccc2cn[nH]c2c1)c1ccc2c(c1)OCCN(c1ccccc1)C2,11µM*
CCn1c(CN2CCN(C)CC2)nc2ccccc21,-23%
Cc1noc(C)c1C(C(=O)O)N(C)Cc1nc(-c2ccccn2)no1 (stereo not given),17%
Cc1cc2nc3n(c(=O)c2n1CC(=O)N1CCN(c2ccccc2F)CC1)CCCCC3,i
COc1ccc(C(=O)Nc2ccc(-c3noc([C@@H]4CCCN4Cc4ccc(F)c(F)c4)n3)cn2)cc1,i
O=C1CC(c2noc(Cc3c(F)cccc3Cl)n2)CN1C1CCCCC1 (stereo not given),i
CC(C)c1ccc(NC(=O)Cn2c(=O)n(CCc3ccccc3)c(=O)c3ccccc32)cc1,14%
Cc1oc2c(c1C(=O)N(C)C)CN(C(=O)CCc1ccccc1)CC2,6.3µM*
Cc1ccc(Cl)cc1N1CCN(C(=O)c2ccc3c(c2)N(Cc2ccccc2)CCS3)CC1,8.9µM*
Cc1ccc(C2Cn3nnc(C(=O)N4CCC(C(=O)NCc5ccncc5)CC4)c3CO2)cc1 (stereo not given),i
CN1c2cc(C(=O)Nc3ccc4c(c3)OCCO4)ccc2C(=O)N2CCCC21 (stereo not given),-13%
Cc1ccccc1Oc1ncccc1CNCc1cccc(O)c1,13µM*
O=C(Cn1ncc2c3ccccc3n(Cc3ccc(F)cc3)c2c1=O)NC1CCCCCC1,i
O=C(C[C@H]1NC(=O)c2ccccc2NC1=O)Nc1ncn[nH]1,-6%
O=C(CC1C(=O)NCCN1Cc1ccoc1)NCc1nnc2n1CCCCC2 (stereo not given),-6%
COc1nc2c(cc1CNC(=O)Cn1ccc(C)n1)C(=O)N(C1CCCC1)C2,-6%
O=C1CC(C(=O)O)C2(CCN(C(=O)c3ccc4c(c3)OCO4)CC2)N1 (stereo not given),5%
COCCn1nc2n(c1=O)CCN(C(=O)CCc1c(C)noc1C)CC2,38%
Cc1cc(C)c2oc(-c3ccc(NC(=O)c4cc(Br)ccc4Cl)cc3)nc2c1,10µM*
CC(C)c1noc(C2CCCN(C(=O)NC3CCCCC3)CCC(=O)NCC2)n1 (stereo not given),27%
COc1cc(-c2nc(CN3CCSCC3)c(C)o2)ccc1F,-13%
CC(=O)Nc1ccc(C2(C(=O)N3CCC(N4CCCCC4)CC3)CCCCC2)cc1,13µM*
C#CCOc1ccc(C(=O)N[C@@H]2CN(C3CCN(C)CC3)CCC[C@H]2O)cc1,-11%[44.1 µM]
Cc1cnc(CC2CCN(C(=O)C3CCOC3)CC2)n1Cc1ccc(F)cc1 (stereo not given),-3%
SMILES,Pf Dd2 inh
Cc1onc(C(=O)N2CCCC(Cc3nncn3Cc3ccccc3)C2)c1Cn1cc(Cl)cn1 (stereo not given),i
N#Cc1ccc(S(=O)(=O)N2CCOCCNC(=O)[C@H]3CCCC[C@H]32)cc1,14%
CCOC(=O)C(C)NC(=O)N1CCC2(CC1)CN(Cc1ccc(OC)cc1)C2=O (stereo not given),15%
COc1ccc([C@H]2C[C@@H](O)[C@@H](O)[C@@H]2NCc2cccc(C(F)(F)F)c2)cc1,8.9µM*
O=C1NC(=NC2CCCC2)C2(CCCN(Cc3cccnc3)C2)N1c1cccnc1 (stereo not given),7%
Cn1ccc(C(=O)NCc2nnc3n2C(C(=O)NCCc2ccc(Cl)cc2)CC3)n1 (stereo not given),4%
CCn1nc(C)cc1C(=O)N1CCOC[C@H](Oc2cccnc2)C1,9%[44.1 µM]
Cc1ccccc1Oc1ncccc1CNCc1cc2c(cc1Cl)OCO2,i
O=C(Nc1ccc(Br)cc1)c1ccc(Br)c(S(=O)(=O)N2CCCCC2)c1,-6%
CN1C[C@@H](NC(=O)c2ccc3c(c2)OCO3)C[C@H]1c1nc(-c2ccc(Cl)cc2)no1,10µM*
COc1ccc(Cn2c(CCC(=O)Nc3ccc(C)cc3)nc3cccnc32)cc1,10µM*
CCOC(=O)C1=C(C)N=C2SC=C(CC(=O)NC3CC3)N2C1c1cccc(OC)c1OC (stereo not given),-2%
CCNC(=O)N1CC(c2nnc(-c3ccncc3)o2)C2(CCOCC2)C1 (stereo not given),i
COc1ccc(C(=O)N2CCCC3(CC(c4cccnc4)=NO3)C2)cc1 (stereo not given),i
CN1CCC(C(=O)N2Cc3ccccc3CC3(CCCN(CC4CCNC4)C3)C2)CC1 (stereo not given),8%
O=C1NCCCCCCN(Cc2ccncc2)[C@@H]2CN(C(=O)c3ccsc3)CC[C@@H]12,-15%
COC(=O)CCC(=O)N1CCCC(CCc2c(F)cccc2F)C1 (stereo not given),-8%
O=S(=O)(c1cc(F)cc(F)c1)N1CCCC1c1nncn1Cc1ccncc1 (stereo not given),1%
Cc1nc2nncn2c(Nc2ccc(F)cc2)c1C,5%
CNC(=O)CCn1ncc2cc(OCc3ccccc3-c3cccc(OC)c3)ccc21,-4%[44.1 µM]
O=C(Nc1ccccc1)N1CCOC(CN(CC2CC2)C(=O)c2cccc(F)c2)C1 (stereo not given),i
COc1cccc([S+](=O)([O-])N2CC(Oc3ccc(F)c(F)c3)C2)c1,6%
Cc1ccc(-c2nnc(Nc3ccc(O)cc3)c3ccccc23)cc1S(=O)(=O)N1CCOCC1,8.9µM*
CCc1ccccc1NC(=O)Cn1c(-c2ccccc2)nc(C)cc1=O,-4%
Cc1ccc2nc(N(Cc3cccnc3)C(=O)Cc3ccccc3)sc2c1,5µM*
SMILES,Pf Dd2 inh
Cc1ccc(CNC(=O)c2ccc3c(c2)N(Cc2ccccc2F)C(=O)c2ccccc2S3(=O)=O)cc1,i
c1cc(-c2cc(-c3ccc(N4CCOCC4)nc3)cn3cncc23)ccn1,i
CCn1c(CN2CCC(C)CC2)nc2cc(NC(=O)c3ccc([N+](=O)[O-])cc3)ccc21,-28%
COc1ccccc1-c1[nH]nc2ncc(-c3ccc(C)cc3)nc12,i
CS(=O)(=O)N1CCN(C(=O)CCC2CCN(c3cc(NC4CC4)ncn3)CC2)CC1,i
CCOCC1(C)COc2ccc(C(=O)N(C)c3ccccc3)cc2N1 (stereo not given),i
O=C(NCc1ccnc2[nH]ccc12)c1ccc2c(c1)OCO2,3%[44.1 µM]
CC(C)CN1C(=O)CCc2cc(NC(=O)c3ccc(N(C)C)cc3)ccc21,-25%
CCCC1=Nc2cc(C(=O)NCCc3ccccc3)ccc2Sc2ccc(C)cc21,6.3µM*!
C[C@]1(CO)[C@H]2Cc3sc(-c4ccccc4)nc3[C@@H](CC(=O)O)[C@]2(C)CC[C@H]1O,-11%[44.1 µM]
COc1ccc(-n2cc(CN3CCC(O)CC3)c(-c3cccc(F)c3)n2)cc1,13µM*
CC(C)(C)CC(=O)NC[C@H]1OC[C@@H](NC2CCC2)[C@@H]1O,i
COC[C@@H]1CN(Cc2cccc(OC)c2OC)C[C@H]1C(=O)NC1CC1,4%
COc1ccc(CCNc2ncnc3c2CN(c2ccccc2F)C(=O)CN3C)cc1,i
O=C1[C@@H]2C[C@@H](CN2C(=O)c2ccccc2)Oc2ccccc2N1Cc1ccccc1,-12%[44.1 µM]
O=c1c2nc(-c3cccc(C(F)(F)F)c3)ccc2ncn1Cc1ccccn1,-8%[44.1 µM]
Cc1ccccc1Nc1nnc(-c2ccc(C)c(S(=O)(=O)NCC3CCCO3)c2)c2ccccc12 (stereo not given),5.6µM*
Cc1ccc(CNC(=O)CN2C(=O)NC(c3ccccc3Cl)C3=C2COC3=O)cc1 (stereo not given),i
CN1C(=O)CC(C(=O)O)C12CCN(C(=O)NCCc1ccccc1)CC2 (stereo not given),8%
O=C1N(C2CCNCC2)C(c2ccccc2)C12CCCC2 (stereo not given),5µM*
Cc1ccc(CN2C(=O)[C@@H]3C[C@@H](O)CN3C3(CN(Cc4ccc(F)cc4)C3)C2=O)o1,14µM*
CC1=C[C@@H](CNC(=O)N2CCOCC2)[C@H](C(C)C)C[C@H]1Cc1nc2ccccc2[nH]1,-8%[44.1 µM]
